Bioassay records deposited in PubChem by National Center for Advancing Translational Sciences (NCATS).
Only some compounds are listed: those with a hit (about 2.3% of all), similar ones and a draw of the others.
TRPV1 agonist = activates the human vanilloid receptor TRPV1 | activation, % at 8.33 µM | 320,000 tested, 0.19% active | Q8NER1 | TRPV1-expressing cells, Fluo-8 calcium influx, agonist mode; in the data active = activation above about 80%; inconclusive = between about 30% and that limit; note: 0% is about no effect
Target sequence (Q8NER1 whole entry, looked up): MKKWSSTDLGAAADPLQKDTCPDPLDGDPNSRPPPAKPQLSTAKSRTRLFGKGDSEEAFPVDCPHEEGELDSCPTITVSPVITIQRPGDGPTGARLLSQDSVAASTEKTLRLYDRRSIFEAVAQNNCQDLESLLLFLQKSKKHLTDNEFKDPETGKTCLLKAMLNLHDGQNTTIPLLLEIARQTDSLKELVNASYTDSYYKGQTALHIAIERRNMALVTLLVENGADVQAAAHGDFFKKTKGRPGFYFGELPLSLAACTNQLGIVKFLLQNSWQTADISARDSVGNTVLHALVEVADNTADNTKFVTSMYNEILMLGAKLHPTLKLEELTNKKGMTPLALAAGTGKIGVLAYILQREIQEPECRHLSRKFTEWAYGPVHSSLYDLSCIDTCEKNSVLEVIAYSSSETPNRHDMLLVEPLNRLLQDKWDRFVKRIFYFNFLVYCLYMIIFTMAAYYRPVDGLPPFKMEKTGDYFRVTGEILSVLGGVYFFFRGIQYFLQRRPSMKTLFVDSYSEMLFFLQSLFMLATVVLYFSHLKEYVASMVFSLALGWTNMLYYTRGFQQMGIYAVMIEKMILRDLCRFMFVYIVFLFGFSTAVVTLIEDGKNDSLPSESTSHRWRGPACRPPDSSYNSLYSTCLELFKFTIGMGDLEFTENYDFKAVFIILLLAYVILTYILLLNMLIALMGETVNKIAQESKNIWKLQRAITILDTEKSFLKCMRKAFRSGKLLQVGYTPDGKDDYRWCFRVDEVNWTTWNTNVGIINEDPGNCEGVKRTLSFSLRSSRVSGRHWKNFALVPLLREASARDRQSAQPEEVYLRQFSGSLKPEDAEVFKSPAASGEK
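Fluo-8 calcium influx in TRPV1-expressing cells, kinetic read (ex 480/em 520 nm). Compound added and read 3 min for agonist activity, followed by capsaicin at EC20 final and 2 min further read for enhancement.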
FUS yeast rescue = rescues growth of FUS-expressing yeast; 390,000 tested, 0.24% active; S. cerevisiae FUS-expressing, growth rescue, OD600, 24 h; Potency, µM (doses to about 76.6 µM), most hits filed as activators; AID 1347120;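 note: potency is the fitted concentration of half-maximal effect; plate controls were DMSO vehicle for no effect and reference control for full effect; nearly all actives have a fitted effect of over 55% in size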
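Steps: raffinose overnight preculture; dilution to OD 0.005 in 2% galactose minimal medium; compound addition (concentration series); 24hr at 30C, 99% humidity; absorbance read at 600 nm.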
TRPV1 potentiator = enhances activation of the human vanilloid receptor TRPV1; AID 540277; TRPV1-expressing cells, Fluo-8 calcium influx, capsaicin EC20 potentiation; potentiation, % at 8.33 µM; 320,000 tested, 0.02% active; in the data active = potentiation above about 80%; inconclusive = between about 30% and that limit; note: 0% is about no effect
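TRPV1-expressing cells were cultured overnight at 35.5C and loaded with Fluo-8 calcium dye for 40 to 90 min at room temperature. After a 10 s baseline, compound was added and calcium influx was read kinetically for 3 min (ex 480/em 520 nm).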
Giardia killer = kills Giardia lamblia | Giardia lamblia trophozoite viability | activity change, % at 7.66 µM, hits read low | 340,000 tested, 0.15% active | AID 540267; in the data active = activity change below about -80%; inconclusive = between about -30% and that limit;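 note: parasites exposed to compound for two days anaerobically before the ATP read; % is set by controls: 0 for no effect and ±100 for the full control effect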
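Giardia lamblia trophozoites (100 cells/well) were incubated with compounds for 48 h at 37 deg C under anaerobic conditions. Viability was read as ATP content by one-step luminescence after 15-30 min at room temperature.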
ELG1 repair inh = ELG1-dependent DNA repair inhibition | Potency, µM (series often up to 46.1 µM), without a hit: top-dose activity change, negative = inhibition, actives largely listed as inhibitors | 330,000 tested, 2.3% active | HEK293T ELG1-luciferase reporter, luminescence, 16 h; DNA damage induced by 5-fluorouridine; note: potency is the fitted concentration of half-maximal effect; % is set by controls: 0 for no effect and ±100 for the full control effect; nearly all actives have a fitted effect of over 55% in size
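Luminescence from the luciferase reporter, measured 30 min after ONE-Glo reagent at room temperature, was the read-out. Beforehand, 2,000 cells per well were exposed for 16 hr at 37 °C to 5-fluorouridine together with compound or vehicle.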
Numbers without * were called inactive; i = inactive; u = inconclusive; x = no result given. Unless noted, calls come from the whole dose curve; as a rule, active = well fitted curve in the direction sought with a large enough effect; inconclusive = small, poorly fitted or top-dose-only effect, or another doubt; inactive = no such curve, though single readings can be large; an effect the other way counts as inactive or inconclusive.

SMILES	TRPV1 agonist	FUS yeast rescue	TRPV1 potentiator	Giardia killer	ELG1 repair inh
COc1ccc(N2CC(C(=O)Nc3ccccc3C(=O)NCc3ccco3)CC2=O)cc1 (stereo not drawn)	3	i	-2	-18	u
Cc1ccc(NC(=O)C2CCN(S(=O)(=O)c3ccc4c(c3)NC(=O)C(C)S4)CC2)cc1Cl (stereo not drawn)	5	u	u	15	13µM*
Cc1ccc(N(Cc2ccc(C(=O)NCCSc3ccccn3)cc2)S(C)(=O)=O)cc1C	8	x	-2	-6	9.2µM*
COc1ccc(/C=N/Nc2cc(C)nc3ccc(Br)cc23)cc1	14	i	6	15	u
O=C(O)c1ccc(S(=O)(=O)/N=C2\C=C(Nc3ccccc3F)C(=O)c3ccccc32)cc1	-1	i	28	-3	u
CCn1c(C(=O)Nc2ccccc2C(=O)OC)cc2sc(Cl)cc21	x	i	x	x	x
Cc1ccc(-c2[nH]ncc2/C=N/n2c(COc3ccccc3C)nc3ccccc3c2=O)cc1	9	u	16	0	2.6µM*
CCC(=O)N1CCC(C)(C(=O)NCc2ccc(F)cc2)C1 (stereo not drawn)	x	i	x	x	x
Cc1cccc2c1-c1sc(C(=O)N3CCCCC3)cc1CO2	88*	i	2	1	u
Cc1cccc(N2CCN(C(=O)C3CCN(c4ncnc5c4nc4n5CCCCC4)CC3)CC2C)c1 (stereo not drawn)	-1	u	5	-7	4.1µM*
CCOC(=O)COc1ccc(C)cc1C(=O)c1ccn2nc(-c3ccc(Cl)cc3)cc2n1	x	i	x	x	x
CC1CCCCN1C(=O)CSc1nc2ccccc2nc1Cc1ccc(Cl)cc1 (stereo not drawn)	x	25µM*	x	x	x
COc1ccc(Cl)cc1Nc1cc(C)nc2nc(-c3ccccc3C)nn12	x	i	x	x	x
O=C(Nc1ccc(F)cc1)N1CCN(c2ccc3nnc(-c4ccc(F)cc4)n3n2)CC1	4	u	0	6	7.3µM*
O=C1CN2CCC1C/C2=C\c1ccnc2c(Cl)cccc12 (stereo not drawn)	-6	i	20	-8	10µM*
CCc1cccc(NC(=O)c2sc3nc[nH]c(=O)c3c2C)c1	x	i	x	x	x
COc1ccccc1NC(=O)CSc1nc2sc(C)c(C)c2c(=O)n1C	18	i	5	16	15µM*
O=C(NNC1=Nc2ccccc2SC1)c1ccc(Cl)cc1	u	i	-17	-4	6.5µM*
Cc1ccc(S(=O)(=O)N2CCOCC2)cc1NC(=O)CNCc1ccc(Cl)cc1Cl	x	i	x	-17	23µM*
COc1ccc(C(=O)NC(=S)Nc2ccc(N3CCOCC3)c(Cl)c2)cc1[N+](=O)[O-]	-5	x	-11	10	13µM*
Cc1nc2cc(C(=O)O)ccc2n1-c1ccc(C(C)C)cc1	x	i	x	x	x
COc1cc(-c2nc(-c3cccc(Cl)c3)c(-c3ccccc3)[nH]2)cc(OC)c1OC	x	i	x	x	x
O=C(CSc1nc2ccccc2s1)NCC1CCCO1 (stereo not drawn)	1	i	13	3	19%
N#Cc1c([N+](=O)[O-])cc([N+](=O)[O-])cc1S(=O)(=O)Cc1ccccc1	0	x	6	17	16µM*
COC(=O)[C@@]12CCCCN1[C@H](c1ccc(-c3ccc(F)cc3)c(OC)c1)[C@H]1C(=O)N(C)C(=O)[C@H]12	x	i	x	-4	13µM*
SMILES	TRPV1 agonist	FUS yeast rescue	TRPV1 potentiator	Giardia killer	ELG1 repair inh
Cc1cc(-c2ccccc2)nc(N/N=C/c2ccc([N+](=O)[O-])cc2)n1	2	x	-8	-13	13µM*
COc1ccc2cc(/C(C)=N/NC(=S)Nc3cc(S(=O)(=O)N4CCOCC4)ccc3N3CCOCC3)ccc2c1	3	x	6	x	4.6µM*
Clc1ccc(-c2cccs2)nn1	2	i	-5	30	25%
Cc1cc2oc3c(c(=O)c2cc1C)C(c1cccc(Br)c1)N(Cc1ccco1)C3=O (stereo not drawn)	18	i	8	15	0.63µM*
COC(=O)c1cc(NC(=O)Cn2ncc3c2-c2ccccc2OC3)cc(C(=O)OC)c1	x	i	x	x	x
CCCc1nc2ccc(NC(=O)NCCC(=O)OCC)cc2c(=O)n1Cc1ccc(Cl)cc1	-1	i	-4	-5	21µM*
